Test [1] is described as follows: Cell Viability - LYMP2-002 (AID 977).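 Also: plate controls were DMSO only for no effect and 92 µM tetraoctylammonium bromide for full effect.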 Summed up: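 Human lymphoblastoid cells (2500/well) in complete medium were preincubated 5 hr at 37 C, then exposed to compounds for 24 hr at 37 C. Intracellular ATP was read by CellTiter-Glo luminescence; AC50 came from Hill-equation concentration-response fits.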
Test [2] in a line: Cell Viability - LYMP2-006 (AID 978). Also: % is scaled to controls: 0 for no effect and ±100 for the full control effect; nearly all actives have a fitted effect of over 60% in size. Summed up:
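In this cytotoxicity screen, the human lymphoblastoid line grew in complete medium with test compounds for 24 hr at 37 C. Cellular ATP served as the viability signal.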

Test [3] is described as follows: Cell Viability - LYMP2-007 (AID 979).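 Also: cells exposed to compound for 24 h before reading; 0% = DMSO only and the negative end = 92 µM tetraoctylammonium bromide; nearly all actives have a fitted effect of over 60% in size.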 Summed up: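 qHTS cytotoxicity: 2500 cells/well, 5 hr 37 C settle, compound 24 hr 37 C, CellTiter-Glo 30 min RT, luminescence. Decrease in ATP = toxicity. AC50 by standard Hill equation; tetraoctylammonium bromide positive control.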
Test [4] can be described thus: Cell Viability - LYMP2-008 (AID 980). Also: % is scaled to controls: 0 for no effect and ±100 for the full control effect; nearly all actives have a fitted effect of over 60% in size. In a few lines: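 Luminescent ATP read-out (CellTiter-Glo, 30 min RT) after 24 hr compound exposure at 37 C of human lymphoblastoid cells in complete medium. Decrease in ATP taken as cytotoxicity; AC50 derived by standard Hill fit of qHTS concentration-response data.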
Test [5] can be described thus: Cell Viability - LYMP2-010 (AID 981). Also: % is scaled to controls: 0 for no effect and ±100 for the full control effect; nearly all actives have a fitted effect of over 55% in size. In a few lines:
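qHTS cytotoxicity, 1536-well: 2500 cells/well, 5 hr settle, 24 hr compound at 37 C, CellTiter-Glo 30 min RT, luminescence read. Decrease in ATP = toxicity; AC50 via standard Hill equation. Positive control tetraoctylammonium bromide.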

A short description of test [6]: Cell Viability - LYMP2-012 (AID 982).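 Also: cellular ATP by luciferase luminescence where a drop means cytotoxicity; cells exposed to compound for one day before reading; 0% = DMSO only and full loss = 92 µM tetraoctylammonium bromide; nearly all actives have a fitted effect of over 55% in size.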
A short description of test [7]: Cell Viability - LYMP2-014 (AID 983).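 Also: plate controls were DMSO only for no effect and 92 µM tetraoctylammonium bromide for full effect; nearly all actives have a fitted effect of over 50% in size.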 In a few lines: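 2500 cells/well, 5 hr 37 C; cpd 24 hr 37 C, complete medium; CellTiter-Glo 30 min RT, luminescence; ATP loss = toxicity; AC50 via Hill eqn; tetraoctylammonium bromide positive control.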
Test [8] in a line: Cell Viability - LYMP2-016 (AID 984). Also: % is scaled to controls: 0 for no effect and ±100 for the full control effect; nearly all actives have a fitted effect of over 55% in size. In a few lines:
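Concentration-dependent ATP depletion measured in LYMP2-016 lymphoblastoid cells, 24 h, 37 C; luciferase-based luminescent detection; Hill-equation AC50.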

A short description of test [9]: Cell Viability - LYMP2-018 (AID 985).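 Also: plate controls were DMSO only for no effect and tetraoctylammonium bromide at 92 µM for full effect; nearly all actives have a fitted effect of over 50% in size.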 In a few lines:
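2500 cells/well; 5 hr 37 C; cmpd 24 hr 37 C, complete medium; CellTiter-Glo 30 min RT; luminescence. Tetraoctylammonium bromide positive control. AC50 via Hill fit.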

The nature of test [10]: Cell Viability - LYMP2-020 (AID 986).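 Also: plate controls were DMSO only for no effect and tetraoctylammonium bromide at 92 µM for full effect; nearly all actives have a fitted effect of over 55% in size.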 In a few lines:
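qHTS, 2500 cells/well; 5 hr then 24 hr compound exposure, 37 C; CellTiter-Glo luminescence after 30 min RT; ATP decrease taken as cytotoxicity; AC50 via Hill equation; tetraoctylammonium bromide positive control.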

A short description of test [11]: Cell Viability - LYMP2-022 (AID 987). In a few lines: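 Luminescent ATP read-out (CellTiter-Glo, 30 min, RT) after 24 hr, 37 C compound exposure of 2500 human lymphoblastoid cells/well in complete medium. Cytotoxicity taken as concentration-dependent ATP loss; AC50 from standard Hill equation.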
Test [12] in a line: Cell Viability - LYMP2-024 (AID 988).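 Also: plate controls were DMSO only for no effect and 92 µM tetraoctylammonium bromide for full effect; nearly all actives have a fitted effect of over 60% in size.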 Summed up: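 ATP-based luminescence (CellTiter-Glo, 30 min RT) after 24 h compound exposure at 37 C of 2500 lymphoblastoid cells/well; decrease in ATP taken as cytotoxicity. qHTS concentration-response fitted to standard Hill equation for AC50.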
Test [13] in a line: Cell Viability - LYMP2-026 (AID 989). Also: % is scaled to controls: 0 for no effect and ±100 for the full control effect; nearly all actives have a fitted effect of over 50% in size. In a few lines: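 qHTS cytotoxicity: 2500 cells/well, 5 hr 37 C, compound 24 hr 37 C, CellTiter-Glo 30 min RT, luminescence. Tetraoctylammonium bromide positive control. AC50 via standard Hill fit.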
Test [14] is described as follows: Cell Viability - LYMP1-002 - Assay at 24 hr (AID 993). Also: % is scaled to controls: 0 for no effect and ±100 for the full control effect. In a few lines:
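CellTiter-Glo luminescence (intracellular ATP) after 24 h compound exposure, 37 C, in LYMP1-002 human lymphoblastoid cells; decreased ATP taken as cytotoxicity. AC50 from standard Hill fit of concentration-response curves.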

Test [15] is described as follows: Cell Viability - LYMP1-002 - Assay at 40 hr (AID 994). In a few lines: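 qHTS cytotoxicity; 2500 cells/well, 5 hr 37 C settle, compound 40 hr 37 C. CellTiter-Glo, 30 min RT, luminescence (ATP). Concentration-response, Hill fit → AC50. Pos. ctrl tetraoctylammonium bromide.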
Test [16] is described as follows: qHTS Assay for Lipid Storage Modulators (AID 1519; calls by dose curve; as to activity change, negative = inhibition: % is scaled to controls: 0 for no effect and ±100 for the full control effect). To be noted: Drosophila S3 cells, BODIPY lipid droplet/cell ratio, laser cytometry, cells loaded with oleic acid. In a few lines:
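Cells seeded at 5,000 per well were treated with compounds over a concentration series and loaded with oleic acid (400 uM, as added). Lipid droplet fluorescence (488 nm excitation, 500-530 nm channel) was read by laser-scanning cytometry and normalized to 20 uM Triacsin C.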
Background: Quantitative high-throughput screening tests each substance at several concentrations.

Test [17] can be described thus: qHTS Assay for Identification of Small Molecule Inducers of Hypoxia Response (AID 2120; active = well fitted curve in the direction sought with a large enough effect in the signal ratio, with a control signal flat, not every such curve was filed as active; the % refers to the signal ratio; also: 0% is about no effect). Summed up: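 Read-out: CCF4 FRET emission ratio 460nm/530nm (excitation 405nm), converted to %Activity, with AC50 fitted across a compound titration. ME-180 cells carried an HRE-driven beta-lactamase reporter; compound exposure 17 h, 37 degrees C.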
Test [18] deals with Estrogen receptor (Homo sapiens) (UniProt P03372). The experiment in a line: qHTS assay for small molecule antagonists of estrogen receptor alpha signaling (AID 588513; active = well fitted curve in the direction sought with a large enough effect in the signal ratio, with a control signal flat, not every such curve was filed as active; the % refers to the signal ratio; also: % is scaled to controls: 0 for no effect and ±100 for the full control effect). Summed up:
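Antagonist-mode qHTS in ER-alpha-UAS-bla HEK 293 cells: compound titration, 0.5nM estradiol for 18 h, CCF4 fluorescence, Hill-derived IC50.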

A short description of test [19]: qHTS assay for small molecule antagonists of peroxisome proliferator-activated receptor delta signaling (AID 588535).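 Also: cells co-treated with a PPAR-delta agonist as stimulator during compound exposure.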 To be noted: HEK293T PPARd-UAS-bla, beta-lactamase FRET ratio, 18 h; 460 nm channel. In a few lines:
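Antagonist-mode qHTS using GeneBLAzer PPAR-delta-UAS-bla HEK293T cells; compound exposure 18 hrs at 37 C over a titration. Ratiometric CCF4 fluorescence at 460/530 nm; concentration-response points fitted to the Hill equation.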

Results filed as inconclusive are left out. The source made the active and inactive calls. Unless noted, calls follow the shape of the dose curve; as a rule, active = well fitted cell-killing curve with a large enough effect; inconclusive = small, poorly fitted or top-dose-only effect; inactive = flat fitted curve, though single readings scatter.

Chain of Estrogen receptor (Homo sapiens) (P03372 whole entry, looked up): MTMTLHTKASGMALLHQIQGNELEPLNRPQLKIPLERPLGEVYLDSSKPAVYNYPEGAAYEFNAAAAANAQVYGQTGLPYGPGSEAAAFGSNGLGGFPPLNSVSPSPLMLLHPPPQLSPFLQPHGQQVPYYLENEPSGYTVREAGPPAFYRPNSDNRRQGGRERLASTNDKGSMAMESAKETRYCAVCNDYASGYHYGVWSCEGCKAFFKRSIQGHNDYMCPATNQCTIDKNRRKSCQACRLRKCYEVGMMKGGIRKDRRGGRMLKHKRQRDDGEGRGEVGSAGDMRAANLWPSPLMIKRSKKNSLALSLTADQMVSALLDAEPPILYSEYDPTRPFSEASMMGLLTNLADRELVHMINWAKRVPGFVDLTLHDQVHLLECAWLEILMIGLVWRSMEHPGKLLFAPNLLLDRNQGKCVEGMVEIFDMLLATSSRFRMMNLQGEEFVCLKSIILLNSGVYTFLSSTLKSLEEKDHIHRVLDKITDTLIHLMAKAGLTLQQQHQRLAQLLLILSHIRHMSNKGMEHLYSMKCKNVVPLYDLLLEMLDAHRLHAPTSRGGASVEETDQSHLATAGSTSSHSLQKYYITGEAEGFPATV

`O=C(Nc1ccccc1)Nc1ccccc1`: the call in test [1], in test [2], in [3], in test [4], in test [5] and in test [6] was inactive. The result in test [7], in [8], in test [9], in test [10], in test [11] and in [12] was inactive. Moreover, the compound was classed as inactive in test [13], in test [14], in test [15], in test [17] and in test [18]. In addition, the activity change, negative = inhibition in test [16] (at 57.5 µM (top of the series)) is 11.8% (inactive). Also, the max response in test [16] (measured here: cell count channel max response) was -3.21%; in test [16] (measured here: lipid channel max response), 11.7%; in [19], -7.95%.

For the origin of these results see PubChem BioAssay (NCATS).
